Measured values taken from PubChem BioAssay AID1159572 (Broad Institute, 2015).
Measured potencies and affinities stand elsewhere. Activity calls are given as the source filed them.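 How the source made its calls: active means compounds whose fitted half-maximal growth inhibition concentration is at most twice their top tested dose; inconclusive means flat fit with 30 to 70% inhibition, or poor fit; inactive means the rest.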

Assay: P. falciparum Dd2 growth inhibitors, dose response, SYBR Green, dry powder samples, set 4 (AID 1159572)

## COc1ccc2c3c([nH]c2c1)[C@H](CO)N(C(C)=O)CC31CCN(C(=O)Nc2c(C)noc2C)CC1
  outcome: inactive
